Laboratory results published in the supplement of paper PMC8728848.
The sample as a whole holds a higher share of the strongest signals than the screen did.

Key:
Test in all cases: glycan array binding signal (z-score within array); higher = stronger binding
Settings in all cases: glycan notation: IUPAC condensed, linker removed; mutation: F63H
Fuc(a1-2)Gal(b1-3)GalNAc = biological target: Fuc(a1-2)Gal(b1-3)GalNAc
Method in brief: (§1)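 Negative Z-scores can be read as non-binding. The Z-score is calculated within each array and then averaged across arrays of one protein sequence at different concentrations or buffers and across linkers. Arrays, 3228 in all, were curated from the Consortium for Functional Glycomics database and kept only where the protein sequence was available.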

[1] = biological target: Fuc(a1-2)Gal(b1-3)GalNAc(b1-3)Gal(a1-4)Gal(b1-4)Glc
Method in brief: as §1

[2] = biological target: Fuc(a1-2)Gal(b1-3)GlcNAc(b1-3)Gal(b1-4)Glc
Method in brief: as §1

[3] = biological target: Fuc(a1-2)Gal(b1-3)GlcNAc(b1-3)[Neu5Ac(a2-6)Gal(b1-4)GlcNAc(b1-6)]Gal(b1-4)Glc
Method in brief: as §1

[4] = biological target: Fuc(a1-2)Gal(b1-4)GlcNAc(b1-3)Gal(b1-4)GlcNAc(b1-3)Gal(b1-4)GlcNAc
Method in brief: as §1

[5] = biological target: Fuc(a1-2)[GalNAc(b1-3)]Gal
Method in brief: as §1

Fuc(a1-3)GlcNAc = biological target: Fuc(a1-3)GlcNAc
Method in brief: as §1

[6] = biological target: Fuc(a1-3)[GalNAc(b1-4)]GlcNAc6S
Method in brief: as §1

Gal(a1-3)Gal = biological target: Gal(a1-3)Gal
Method in brief: as §1

Gal(a1-3)Gal(b1-4)GlcNAc = biological target: Gal(a1-3)Gal(b1-4)GlcNAc
Method in brief: as §1

[7] = biological target: Gal(a1-3)Gal(b1-4)GlcNAc(b1-6)GalNAc
Method in brief: as §1

[8] = biological target: Gal(a1-4)Gal(b1-4)GlcNAc(b1-2)Man(a1-3)[Gal(a1-4)Gal(b1-4)GlcNAc(b1-2)Man(a1-6)]Man(b1-4)GlcNAc(b1-4)GlcNAc
Method in brief: as §1

Gal(b1-3)Gal(b1-4)GlcNAc = biological target: Gal(b1-3)Gal(b1-4)GlcNAc
Method in brief: as §1

Gal(b1-3)GalNAc = biological target: Gal(b1-3)GalNAc
Method in brief: as §1

[9] = biological target: Gal(b1-3)GalNAc(a1-3)[Fuc(a1-2)]Gal(b1-4)Glc
Method in brief: as §1

[10] = biological target: Gal(b1-3)GalNAc(a1-3)[Fuc(a1-2)]Gal(b1-4)GlcNAc
Method in brief: as §1

[11] = biological target: Gal(b1-3)GalNAc(b1-4)Gal(b1-4)Glc
Method in brief: as §1

[12] = biological target: Gal(b1-3)GlcNAc(a1-3)Gal(b1-4)GlcNAc
Method in brief: as §1

[13] = biological target: Gal(b1-3)GlcNAc(b1-3)Gal(b1-4)GlcNAc(b1-3)Gal(b1-4)GlcNAc(b1-2)[Gal(b1-3)GlcNAc(b1-3)Gal(b1-4)GlcNAc(b1-3)Gal(b1-4)GlcNAc(b1-6)]Man(a1-6)[Gal(b1-3)GlcNAc(b1-3)Gal(b1-4)GlcNAc(b1-3)Gal(b1-4)GlcNAc(b1-2)Man(a1-3)]Man(b1-4)GlcNAc(b1-4)[Fuc(a1-6)]GlcNAc
Method in brief: as §1

[14] = biological target: Gal(b1-3)GlcNAc(b1-6)GalNAc
Method in brief: as §1

[15] = biological target: Gal(b1-4)GlcNAc(b1-2)Man(a1-3)[Gal(b1-4)GlcNAc(b1-2)Man(a1-6)][Gal(b1-4)GlcNAc(b1-4)]Man(b1-4)GlcNAc(b1-4)[Fuc(a1-6)]GlcNAc
Method in brief: as §1

[16] = biological target: Gal(b1-4)GlcNAc(b1-2)Man(a1-6)[GlcNAc(b1-2)Man(a1-3)]Man(b1-4)GlcNAc(b1-4)GlcNAc
Method in brief: as §1

[17] = biological target: Gal(b1-4)GlcNAc(b1-2)[Gal(b1-4)GlcNAc(b1-6)]Man(a1-6)[GlcNAc(b1-4)][Gal(b1-4)GlcNAc(b1-2)Man(a1-3)]Man(b1-4)GlcNAc(b1-4)GlcNAc
Method in brief: as §1

[18] = biological target: Gal(b1-4)GlcNAc(b1-2)[Gal(b1-4)GlcNAc(b1-6)]Man(a1-6)[GlcNAc(b1-4)][Gal(b1-4)GlcNAc(b1-2)[Gal(b1-4)GlcNAc(b1-4)]Man(a1-3)]Man(b1-4)GlcNAc(b1-4)[Fuc(a1-6)]GlcNAc
Method in brief: as §1

[19] = biological target: Gal(b1-4)GlcNAc(b1-3)Gal(b1-4)GlcNAc(b1-3)Gal(b1-4)GlcNAc(b1-2)Man(a1-3)[Gal(b1-4)GlcNAc(b1-3)Gal(b1-4)GlcNAc(b1-3)Gal(b1-4)GlcNAc(b1-2)Man(a1-6)]Man(b1-4)GlcNAc(b1-4)[Fuc(a1-6)]GlcNAc
Method in brief: as §1

[20] = biological target: Gal(b1-4)GlcNAc(b1-3)Gal(b1-4)GlcNAc(b1-3)Gal(b1-4)GlcNAc(b1-3)Gal(b1-4)GlcNAc(b1-3)Gal(b1-4)GlcNAc(b1-2)Man(a1-3)[Gal(b1-4)GlcNAc(b1-3)Gal(b1-4)GlcNAc(b1-3)Gal(b1-4)GlcNAc(b1-3)Gal(b1-4)GlcNAc(b1-3)Gal(b1-4)GlcNAc(b1-2)Man(a1-6)]Man(b1-4)GlcNAc(b1-4)[Fuc(a1-6)]GlcNAc
Method in brief: as §1

[21] = biological target: Gal(b1-4)GlcNAc(b1-3)Gal(b1-4)GlcNAc(b1-3)Gal(b1-4)GlcNAc(b1-3)Gal(b1-4)GlcNAc(b1-3)Gal(b1-4)GlcNAc(b1-3)Gal(b1-4)GlcNAc(b1-2)Man(a1-3)[Gal(b1-4)GlcNAc(b1-3)Gal(b1-4)GlcNAc(b1-3)Gal(b1-4)GlcNAc(b1-3)Gal(b1-4)GlcNAc(b1-3)Gal(b1-4)GlcNAc(b1-3)Gal(b1-4)GlcNAc(b1-2)Man(a1-6)]Man(b1-4)GlcNAc(b1-4)GlcNAc
Method in brief: as §1

[22] = biological target: Gal(b1-4)GlcNAc(b1-3)Gal(b1-4)GlcNAc(b1-3)GalNAc
Method in brief: as §1

[23] = biological target: Gal(b1-4)GlcNAc(b1-3)Gal(b1-4)GlcNAc(b1-3)[Gal(b1-4)GlcNAc(b1-3)Gal(b1-4)GlcNAc(b1-6)]GalNAc
Method in brief: as §1

[24] = biological target: Gal(b1-4)GlcNAc(b1-3)GalNAc
Method in brief: as §1

Gal(b1-6)Gal = biological target: Gal(b1-6)Gal
Method in brief: as §1

Gal3S(b1-3)GlcNAc = biological target: Gal3S(b1-3)GlcNAc
Method in brief: as §1

B1: AAL (Agrocybe aegerita), Q6WY08 (protein)
chain: MQGVNIYNISAGTSVDLAAPVTTGDIVTFFSSALNLNAGAGNPNNTTLNLFAENGAYLLHIAHRLQENVIIFNSRQPDGPWLVEQRVSDVANQFAGIDGKAMVTVFDHGDKYQVVINEKTVIQYTKQISGLTLSLSYNATEETSIFSTVVEAVTYTGLALEHHHHHH
- glycan array binding signal (z-score) (Fuc(a1-2)Gal(b1-3)GalNAc): -0.198
- glycan array binding signal (z-score) [1]: -0.075
- glycan array binding signal (z-score) [2]: -0.394
- glycan array binding signal (z-score) [3]: 0.013
- glycan array binding signal (z-score) [4]: -0.151
- glycan array binding signal (z-score) [5]: -0.544
- glycan array binding signal (z-score) (Fuc(a1-3)GlcNAc): -0.394
- glycan array binding signal (z-score) [6]: -0.005
- glycan array binding signal (z-score) (Gal(a1-3)Gal): -0.04
- glycan array binding signal (z-score) (Gal(a1-3)Gal(b1-4)GlcNAc): -0.342
- glycan array binding signal (z-score) [7]: -0.072
- glycan array binding signal (z-score) [8]: 0.969
- glycan array binding signal (z-score) (Gal(b1-3)Gal(b1-4)GlcNAc): -0.287
- glycan array binding signal (z-score) (Gal(b1-3)GalNAc): -0.177
- glycan array binding signal (z-score) [9]: -0.298
- glycan array binding signal (z-score) [10]: -0.341
- glycan array binding signal (z-score) [11]: -0.435
- glycan array binding signal (z-score) [12]: 0.927
- glycan array binding signal (z-score) [13]: 0.029
- glycan array binding signal (z-score) [14]: 0.316
- glycan array binding signal (z-score) [15]: -0.332
- glycan array binding signal (z-score) [16]: -0.263
- glycan array binding signal (z-score) [17]: 4.37
- glycan array binding signal (z-score) [18]: -0.265
- glycan array binding signal (z-score) [19]: 1.22
- glycan array binding signal (z-score) [20]: -0.033
- glycan array binding signal (z-score) [21]: 0.376
- glycan array binding signal (z-score) [22]: -0.163
- glycan array binding signal (z-score) [23]: 0.226
- glycan array binding signal (z-score) [24]: -0.105
- glycan array binding signal (z-score) (Gal(b1-6)Gal): -0.264
- glycan array binding signal (z-score) (Gal3S(b1-3)GlcNAc): -0.185
